# Screens as filed in PubChem.
# This is a sample that favours compounds with a hit; in the whole collection about 5.4% have one here.
# VACV mCherry inh = vaccinia inhibition (mCherry reporter) | Vaccinia virus mCherry reporter infection, fluorescence | Potency, µM (highest dose often 36.5 µM), for inactives: at the top dose activity change, negative = inhibition, most hits filed as inhibitors | 310,000 tested, 0.63% active | AID 720579; calls by dose curve; tested in A549 cells; further: nearly all actives have a fitted effect of over 35% in size
# Sm TGR inh = blocks Schistosoma mansoni thioredoxin glutathione reductase. Q962Y6. purified TGR, DTNB reduction, TNB absorbance 405 nm. Potency, µM (series often up to 114 µM), without a hit: top-dose activity change, negative = inhibition, actives largely listed as inhibitors. 360,000 tested, 3% active. AID 485364; active means well fitted inhibition curve with a large enough effect; inconclusive means small, poorly fitted or top-dose-only effect; inactive means no such curve, though single readings can be large or run the other way; further: nearly all actives have a fitted effect of over 60% in size
#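 Kinetic colorimetric format: TGR-catalysed, NADPH-driven DTNB reduction monitored via TNB absorbance. Enzyme dispensed at 20 nM; compound exposure 15 min at room temperature before reaction start.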
# MARV entry inh = blocks Marburg virus binding to or entry into cells; Marburg virus pseudotyped entry inhibition, cell reporter; Potency, µM (titrated, usually from 37.8 µM), for inactives: at the top dose activity change, negative = inhibition, hits mostly inhibitors; 300,000 tested, 1.8% active; AID 540276; calls by dose curve; tested in HEK293 cells
# Lassa entry inh = inhibitors of Lassa virus binding or cell entry; 300,000 tested, 1.2% active; Lassa virus pseudotype entry inhibition, cell reporter; Potency, µM (doses to about 37.9 µM), for the others: top-dose activity change, negative = inhibition, most hits filed as inhibitors; calls by dose curve; tested in HEK293 cells; further: nearly all actives have a fitted effect of over 50% in size
# VACV Venus inh = inhibitors of vaccinia virus (Venus reporter); Potency, µM (series often up to 36.5 µM), for the others: at the highest dose activity change, negative = inhibition, most hits filed as inhibitors; 330,000 tested, 0.46% active; Vaccinia virus Venus reporter expression, fluorescence; calls by dose curve; tested in A549 cells; further: nearly all actives have a fitted effect of over 30% in size
# FMDV inh = blocks foot and mouth disease virus; AID 1159524; FMDV antiviral cell-based qHTS; Potency, µM (titrated, usually from 57.9 µM), for inactives: at the top dose activity change, negative = inhibition, most hits filed as inhibitors; 410,000 tested, 1.2% active; calls by dose curve; tested in HEK293T cells; further: read-out not given here; nearly all actives have a fitted effect of over 45% in size
# Active calls of the source: *; i = inactive; ? = inconclusive; . = not tested or not shown; [ ] = remark or other dose. On the % scale 0 is the no-effect control and ±100 the full control effect; potency means the concentration at half of the fitted maximal effect.
SMILES,VACV mCherry inh,Sm TGR inh,MARV entry inh,Lassa entry inh,VACV Venus inh,FMDV inh
Cc1ccc(NCCC(=O)c2cccs2)cc1C,i,0%,?,12%,-14%,34%
CCCOc1ccccc1NC(=O)/C=C/C(N)=O,.,3.2µM*,-22%,4%,.,?
CC(=C\c1ccco1)/C=C1/SC(=S)N(CC(=O)O)C1=O,-15%,40µM*,?,?,10%,7%
CC(C)OCCCn1c(-c2ccco2)nc2nc3ccccc3nc21,.,50µM*,-16%,-2%,.,-9%
CCN(CC)CCNC(=O)c1sc2nc(C)cc(C)c2c1-n1cccc1,-2%,-3%,20%[46.1 µM],4%[46.1 µM],0%,0%
N#Cc1ccc(C(=O)N(Cc2ccco2)c2c(N)n(Cc3ccccc3)c(=O)[nH]c2=O)cc1,.,-28%,.,.,.,-11%
FC(F)(F)c1cccc(Nc2nc(N3CCCC3)nc(N3CCCC3)n2)c1,8%,-12%,?,-14%,1%,-21%
COc1cccc(OC)c1C(=O)Nc1cccc(S(=O)(=O)Nc2ccccc2Cl)c1,.,.,.,.,.,-2%
COc1cc(C(=O)NC2CC(=O)N(c3cccc(F)c3)C2)cc(OC)c1OC (configuration not stated),-14%,12%,.,?,-7%,-16%
Cc1ccc(/C=C/C(=O)N2CCN(S(=O)(=O)/C=C/c3ccccc3)CC2)o1,.,14µM*,.,.,.,-8%
COc1ccccc1NC(=O)c1sc2nc(C)c(C(=O)Nc3ccc(C)cc3C)c(-c3ccccc3Cl)c2c1N,2%[7.34 µM],1%,3%[46.1 µM],10%[46.1 µM],-4%[7.34 µM],-11%
CC(=O)OC1C(O)C(C)OC(OC2C(OC(=O)C3CCC4C(C3)OC3(CC(OC(=O)/C=C/c5ccccc5)C(C)CO3)C43CO3)OC(C)C(O)C2OC(C)=O)C1O (configuration not stated),?,.,?,?,0.32µM*,?
CC(C)COc1ccc(C(=O)N2CCN(CCc3ccccn3)CC2)cc1,-14%,1%,14%[46.1 µM],-1%[46.1 µM],-6%,-11%
COc1ccc(NC(=O)CCSc2ccc(C)cc2)cc1S(=O)(=O)Nc1ccccc1Cl,-4%,1%,?,13µM*,-23%,-7%
CC(=O)Nc1ccc(Nc2ccc3nonc3c2[N+](=O)[O-])cc1,-2%,0%,?,1%[46.1 µM],-5%,-21%
COc1cc(-c2nnc(NC(=O)CCS(=O)(=O)c3ccc(F)cc3)o2)cc(OC)c1OC,?,-19%,-27%,4%,?,-14%
Cc1nn(C(C)(C)C)c(C)c1/C=N/OC(=O)Nc1ccc(Cl)cc1,-4%,26%,?,?,5%,5.6µM*
COCc1c(C(=O)N2CCN(C3CCCCC3)CC2)cnn1-c1ncc(C)c(-c2cccs2)n1,-2%,.,.,.,-11%,-1%
CC(C)c1cnc2c(c1SCC(=O)Nc1ccc(C(N)=O)cc1)c(=O)n(C)c(=O)n2C,-17%,7%,.,?,-9%,1%
Nc1c2c(nc3ccccc13)N(C1CCCCC1)CC2,?,-5%,10µM*,-24%,?,-5%
CN1CCC(C(=O)Nc2n[nH]c3nc(-c4ccc(O)cc4)c(Br)cc23)CC1,.,.,.,20µM*,.,.
CCN(CC)S(=O)(=O)c1cc(NC(=O)c2ccc3c(c2)NC(=O)C(C)S3)ccc1C (configuration not stated),.,-3%,.,.,.,25µM*
O=C(O)c1ccc(/C=C/C(=O)c2ccc3c(c2)OCCCO3)cc1,?,-10%,?,?,?,10µM*
CC1(c2nnc(-c3cccc(Cl)c3)o2)CC(c2cccc([N+](=O)[O-])c2)=NO1 (configuration not stated),?,45µM*,.,.,-18%,-22%
O=C(CSCc1nc2ccccc2[nH]1)N1CCN(c2ccc(F)cc2)CC1,-22%,?,?,2%,?,35µM*
SMILES,VACV mCherry inh,Sm TGR inh,MARV entry inh,Lassa entry inh,VACV Venus inh,FMDV inh
CCOc1ccccc1C(=O)Nc1cccc(-c2ccc3nncn3n2)c1,-3%,0%,7.1µM*,?,-18%,-29%
Cc1nnc(N=c2ssnc2Cl)o1,?,28µM*,.,.,-28%,?
Cc1ccc(S(=O)(=O)N2CCN(c3ccnc(-c4cccs4)n3)CC2)cc1,i,.,.,.,-24%,.
COc1ccccc1-c1nc2c(c(SCC(=O)Nc3ccc(C)c(C)c3)n1)Cc1c(CO)cnc(C)c1O2,-16%,0%,.,-14%[46.1 µM],-15%,-27%
COc1cccc([C@H]2/C(=C(\O)c3ccc(C)cc3)C(=O)C(=O)N2Cc2ccco2)c1,.,.,21%[46.1 µM],.,.,.
COc1ccc(OC)c(NC(=O)c2nc(S(=O)(=O)Cc3ccc(F)cc3)ncc2Cl)c1,?,3.2µM*,?,?,?,22µM*
COc1ccccc1-c1cc(NC(C)=O)c2ncc(-c3cccc(C(F)(F)F)c3)n2c1,0%,.,.,.,-9%,-28%
COc1ccc(-c2cccc(-c3cc(=O)oc4cc(OC)cc(OC)c34)c2)cc1,?,.,.,.,?,-26%
CC(C)CNC(CC(=O)O)c1ccccc1 (configuration not stated),i,14%,12%,27%,0%,0%
CCCC(NC(=O)CCl)c1ccccc1 (configuration not stated),-18%,45µM*,?,-15%,-25%,?
CN(N=O)c1ccc(O)c(O)c1,.,.,18µM*,?,.,.
C[C@]12C=CC(=O)C=C1CCC1C2=CC[C@]2(C)[C@@H](C(=O)CN3CCN(c4cc(N5CCCC5)nc(N5CCCC5)n4)CC3)CC[C@@H]12 (some centres not stated),.,.,5.6µM*,.,.,.
COc1ccccc1N(CC(O)CN1C(C)CCCC1C)S(=O)(=O)c1ccccc1 (configuration not stated),-5%,-6%,-29%[46.1 µM],?,-4%,-11%
CCOC(=O)c1cc(C)n(CC2CCC(C(=O)Nc3cccc(C)c3)CC2)c1C (configuration not stated),-2%,0%,.,-5%[46.1 µM],-6%,-14%
CCOc1ccc(NC(=O)CC2C(=O)N(c3ccccc3)C(=O)N2C2CCCC2)cc1 (configuration not stated),-9%,50µM*,.,?,-8%,-9%
O=C1NN(c2ccccc2)C(=O)/C1=C\c1coc2ccc(O)cc2c1=O,.,16µM*,.,.,.,?
O=C(CCCc1ccccc1)NC1CC(=O)N(c2ccc(Cl)cc2)C1 (configuration not stated),-13%,1%,.,-3%[46.1 µM],-11%,-14%
Cc1ccc(-c2cc(C(=O)N3CCN(c4ccc(F)cc4)CC3)c3ccccc3n2)o1,.,45µM*,?,?,-22%,-1%
COCCCNC(=O)CSc1c2c(nc3ccc(Cl)cc13)CCCC2,10%,-1%,?,?,-23%,28µM*
O=C1CSC(=S)N1/N=C/c1ccc(Cl)c([N+](=O)[O-])c1,.,22µM*,.,.,.,.
CCOC(=O)c1sc(S(C)=O)c2c1CCc1conc1-2 (configuration not stated),.,1µM*,.,.,.,-15%
O=c1cc(CN2CCCC2)c2c(ccc3ccccc32)o1,56%,.,.,5%[46.1 µM],2%,-11%
